Laboratory results: PubChem BioAssay (NCATS)
Where “and” joins values, the source holds several entries; their conditions need not be identical. Equal entries are not always repeated. Inconclusive results are not listed. The source holds several records for some structures; these can differ, active in one and inactive in another. Calls of active or inactive are those of the source. The call rests on the fitted dose curve; in most records, active means well fitted curve in the direction sought with a large enough effect; inconclusive means small, poorly fitted or top-dose-only effect, or another doubt; inactive means no such curve, though single readings can be large; an effect the other way counts as inactive or inconclusive.

What was measured:
[1] = Viability qHTS for spleen associated tyrosine kinase inhibitor (SYKi) naive MV4-11 cells (AID 1963823); further: nearly all actives have a fitted effect of over 40% in size
Method in brief: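 Cells: MV4-11, SYK inhibitor naive, 500 per well. Treatment: library compounds, 72 hr, 37 C, 5% CO2. Read-out: CellTiter-Glo luminescence after 10 min RT.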

[2] = Viability qHTS for spleen associated tyrosine kinase inhibitor (SYKi) drug resistant MV4-11 cells (AID 1963824); further: nearly all actives have a fitted effect of over 35% in size
Method in brief: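 CellTiter-Glo luminescence, read 10 min after reagent addition, reports viability after a 72 hr compound exposure. Cells are an MV4-11 line made resistant to SYK inhibition, seeded at 500 per well onto compound-containing plates.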

[3] = Cellular viability qHTS for adrenocortical cancer (ACC) cell line SW-13 (AID 1963989); details: SW-13 ACC cells viability, CellTiter-Glo, 48 h; activity (max response): stronger effect = lower value; further: nearly all actives have a fitted effect of over 65% in size;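 on activity (max response): cells grown in serum-free medium with ITS supplement; on the % scale 0 is the no-effect control and ±100 the full control effect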
Method in brief: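 Luminescent ATP read-out (CellTiter-Glo, 20 min at room temperature) measured metabolically competent SW-13 cells after 48 h compound treatment. Final concentrations spanned up to 46 uM; bortezomib served as positive control.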

[4] = Cellular viability qHTS for adrenocortical cancer (ACC) cell line NCI-H295R (AID 1963990); further: nearly all actives have a fitted effect of over 60% in size
Method in brief: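 IC50 and maximal efficacy derive from four-parameter logistic modelling of titration curves, with reads scaled between DMSO-only wells (0%) and doxorubicin hydrochloride (100% inhibition). Compounds spanned up to 46 uM over 48 h.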
Potency means the concentration at half of the fitted maximal effect.

Compound | Potency [1] | Potency [2] | Potency [3] | activity (max response) [3] | Potency [4]
O=C1Nc2ccc(Cl)cc2[C@@](C#CC2CC2)(C(F)(F)F)O1 | 16.6 µM (active) and 5.17 µM (active) | 13.2 µM (active) and 5.8 µM (active) | 18.4 µM (active) and 25.1 µM (active) |  | 
CC(C)n1c(/C=C/[C@H](O)C[C@H](O)CC(=O)O)c(-c2ccc(F)cc2)c2ccccc21 | 2.63 µM (active) | 1.32 µM (active) | 17.8 µM (active) |  | 
CCN(CC)C(=O)N1CCN(C)CC1 | inactive | inactive |  | -0.284% (inactive) | 
O=C(O)[C@@H]1[C@H]2C[C@H]3c4[nH]c5ccccc5c4CCN3C[C@@H]2CC[C@@H]1O | 2.66 µM (active) | 5.96 µM (active) |  | 3.73% (inactive) | 
CC(=O)/C=C/C=C1/C2CCC(C2)C1(C)C (stereo unspecified) | inactive | inactive |  | 6.09% (inactive) | 
Cc1ncc(NC(=O)c2cccc(C(F)(F)F)c2)cc1-c1cnc(OC2CCOCC2)c(N2CCOCC2)c1 | 6.61 µM (active) | 5.9 µM (active) | 22.4 µM (active) |  | 
Cc1c(-c2cnccn2)ssc1=S | 4.17 µM (active) | 4.68 µM (active) |  | -8.54% (inactive) | 
CN1CCC(Nc2ncc3ncnc(Nc4ccc(F)c(Cl)c4)c3n2)CC1 | 9.44 µM (active) and 9.2 µM (active) | 18.8 µM (active) and 11.6 µM (active) | 18.4 µM (active) |  | 
O=C(Nc1ccc(OC(F)(F)Cl)cc1)c1cnc(N2CC[C@@H](O)C2)c(-c2ccn[nH]2)c1 | 5.9 µM (active) | 6.61 µM (active) | 20 µM (active) |  | 
CC1=C(C(=O)O)N2C(=O)[C@@H](NC(=O)[C@H](N)c3ccc(O)cc3)[C@H]2SC1 | inactive | inactive |  | 8.09% (inactive) | 
CC(C)NCC(O)c1cc(O)cc(O)c1 (stereo unspecified) | inactive | inactive |  | 13.2% (inactive) | 
CC[C@@](C)(Nc1ccnc(-c2c[nH]c3ncccc23)n1)C(=O)NCC(F)(F)F | 14.6 µM (active) | 16.4 µM (active) |  | 0.931% (inactive) | 
C[C@H]1C[C@H]2[C@@H]3CCC4=CC(=O)C=C[C@]4(C)[C@@]3(Cl)[C@@H](O)C[C@]2(C)[C@@]1(O)C(=O)CO | 21.1 µM (active) | 13.3 µM (active) |  | -3.23% (inactive) | 
CCN(CC)CCOC(=O)C1(C2CCCCC2)CCCCC1 | inactive | inactive |  | -12.2% (inactive) | 
Cn1cc(/C=C/C(=O)c2cccc(F)c2)cc1/C=C/C(=O)NO | 3.72 µM (active) | 4.17 µM (active) |  | 9.4% (inactive) | 
Cc1[nH]c2ccc(F)cc2c1-c1nc2c3cccnc3c3ncccc3c2[nH]1 | 0.231 µM (active) | 0.184 µM (active) | 2.24 µM (active) |  | 
CCOC(=N)c1nc2ccc3ncnc(Nc4cc(F)c(F)cc4Cl)c3c2s1 | 7.42 µM (active) | 7.42 µM (active) |  | -16.7% (inactive) | 
CC1=C2C[C@H]3[C@@H](CC[C@@H]4C[C@H](NS(C)(=O)=O)CC[C@@]43C)[C@@H]2CC[C@@]2(C1)O[C@@H]1C[C@H](C)CN[C@H]1[C@H]2C | 9.34 µM (active) | 4.68 µM (active) | 25.1 µM (active) |  | 
Oc1ccccc1 | inactive | inactive |  | 8.68% (inactive) | 

Compound | Potency [1] | Potency [2] | Potency [3] | activity (max response) [3] | Potency [4]
OCc1ccccc1O[C@@H]1O[C@H](CO)[C@@H](O)[C@H](O)[C@H]1O | inactive | inactive |  | -1.84% (inactive) | 
CCCCC(=O)OCC(=O)[C@]1(O)Cc2c(O)c3c(c(O)c2[C@@H](O[C@H]2C[C@H](NC(=O)C(F)(F)F)[C@H](O)[C@H](C)O2)C1)C(=O)c1c(OC)cccc1C3=O | 0.148 µM (active) | 0.209 µM (active) | 2.82 µM (active) |  | 
N#Cc1ccc(COC[C@H]2O[C@@H](n3c(NCc4ccc(Cl)c(Cl)c4)nc4c(N)ncnc43)[C@H](O)[C@@H]2O)cc1 | 4.68 µM (active) | 2.52 µM (active) and 3.32 µM (active) | 25.1 µM (active) |  | 
C/C(=N\NC(=O)c1cccc(S(=O)(=O)N2CCOCC2)c1)c1cc(Cl)ccc1O | 0.525 µM (active) | 0.742 µM (active) | 8.91 µM (active) |  | 
O=C(O)c1cc(O)c(O)c(O)c1 | inactive | 13.3 µM (active) |  | -1.2% (inactive) | 
c1ccc(CC2=NCCN2)cc1 | inactive | inactive |  | -11.9% (inactive) | 
COc1cc(C(=S)N2CCOCC2)ccc1O | inactive | inactive |  | -19.3% (inactive) | 
C[C@H](NC(=O)c1c(N)nn2cccnc12)c1cc2cccc(C#Cc3cnn(C)c3)c2c(=O)n1-c1ccccc1 | 7.23 µM (active) | 7.23 µM (active) |  | -17.5% (inactive) | 
O=C1NC(=O)C(c2c[nH]c3ccccc23)=C1c1c[nH]c2ccccc12 | 1.86 µM (active) | 1.16 µM (active) | 25.1 µM (active) |  | 
CCC(=O)O[C@H]1[C@H](O[C@@H]2[C@@H](C)[C@H](O[C@H]3C[C@@](C)(OC)[C@@H](O)[C@H](C)O3)[C@@H](C)C(=O)O[C@H](CC)[C@@](C)(O)[C@H](O)[C@@H](C)C(=O)[C@H](C)C[C@@]2(C)O)O[C@H](C)C[C@@H]1N(C)C | inactive | inactive |  | 0.809% (inactive) | 
CCn1nc(C2CCN(C(=O)CCO)CC2)nc1-c1cnc(N)c(-c2nnc(C(C)(C)C)o2)n1 | 5.25 µM (active) | 5.25 µM (active) |  | -18.1% (inactive) | 
CCOC(=O)C(=O)CCCCCCl | inactive | inactive |  | 1.38% (inactive) | inactive
Cn1c(=O)c2c(ncn2CCO)n(C)c1=O | inactive | inactive |  | -10.8% (inactive) | 
COc1ccc([C@@H]2Sc3ccccc3N(CCN(C)C)C(=O)[C@@H]2OC(C)=O)cc1 | inactive | 7.5 µM (active) and inactive |  | -9.3% (inactive) and 4.69% (inactive) | inactive
O=C(CCCCCCC(=O)N/N=C/c1ccc(N(c2ccccc2)c2ccccc2)cc1)NO | 4.17 µM (active) | 4.17 µM (active) | 28.2 µM (active) |  | 0.631 µM (active)
COc1cc(N2CCC(N)CC2)ccc1Nc1ncc(Cl)c(-c2c[nH]c3ccccc23)n1 | 0.0166 µM (active) | 18.4 nM (active) and 37.2 nM (active) | 3.16 µM (active) |  | 0.447 µM (active)
Cc1cc2c(C(C)C)c(O)c(O)c(C=O)c2c(O)c1-c1c(C)cc2c(C(C)C)c(O)c(O)c(C=O)c2c1O | 6.61 µM (active) | 4.68 µM (active) | 10 µM (active) |  | 8.2 µM (active)
C#CC(C)(CC)OC(=O)c1ccccc1C(=O)O (stereo unspecified) | inactive | inactive |  | 8.16% (inactive) | inactive
Cc1c(NC(C)C)c(=O)n(-c2ccccc2)n1C | inactive | inactive |  | 8.03% (inactive) | inactive
